# From PubChem BioAssay (Tox21)
# Unmarked numbers belong to inactive results. Inconclusive results are not listed. Where a call stands in place of a potency, no number is given. Calls of active or inactive are those of the source. Unless noted, the call rests on the fitted dose curve.
# How the values were obtained:
# [1] = Nuclear factor erythroid 2-related factor 2/antioxidant responsive element (Nrf2/ARE) small molecule agonists: qHTS cell viability counter screen in human keratinocytes (AID 1919968; active means well fitted cell-killing curve with a large enough effect in the repeat runs; further: nearly all actives have a fitted effect of over 55% in size)
# Method in brief: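 KeratinoSens cells (HaCaT keratinocytes stably carrying an ARE-luciferase reporter) were seeded at 1,500 cells/well and rested 5 h at 37 C/5% CO2. They were then exposed to compounds in DMSO for 23 h. Viability was read by CellTiter-Fluor fluorescence after 1 h.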
# [2] = Nuclear factor erythroid 2-related factor 2/antioxidant responsive element (Nrf2/ARE) small molecule agonists: luciferase reporter gene qHTS assay in human keratinocytes (AID 1919969); further: nearly all actives have a fitted effect of over 35% in size; further: potency means the concentration at half of the fitted maximal effect
# [3] = target: Gonadotropin-releasing hormone receptor (Homo sapiens) (UniProt P30968); assay: Human gonadotropin-releasing hormone receptor (GnRHR) small molecule agonists, calcium flux assay in GnRHR-HEK293 cells (AID 1920063); further: nearly all actives have a fitted effect of over 35% in size; further: potency means the concentration at half of the fitted maximal effect
# Gonadotropin-releasing hormone receptor (Homo sapiens), sequence (P30968 whole entry, looked up): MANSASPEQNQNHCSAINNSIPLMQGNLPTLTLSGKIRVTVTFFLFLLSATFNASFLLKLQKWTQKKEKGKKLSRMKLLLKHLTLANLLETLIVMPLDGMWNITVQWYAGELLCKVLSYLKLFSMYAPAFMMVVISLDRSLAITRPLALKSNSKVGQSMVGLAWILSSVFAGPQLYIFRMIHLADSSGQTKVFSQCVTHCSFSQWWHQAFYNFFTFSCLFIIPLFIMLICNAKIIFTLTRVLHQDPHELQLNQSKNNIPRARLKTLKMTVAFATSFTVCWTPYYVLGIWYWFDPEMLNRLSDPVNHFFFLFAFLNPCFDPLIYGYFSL
# Method in brief: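 HEK293 cells stably expressing human GnRHR were plated 18 h at 37 °C, loaded with calcium dye 1 h at 37 °C, then given compound in agonist mode; fluorescence (Ex/Em 480/540) read kinetically for 3 min at 1 s intervals.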
# [4] = G protein-coupled receptor (GPCR) small molecule agonists, calcium flux assay: HEK293 wild type cell line counter screen (AID 1920065)
# Method in brief: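 Cells were plated and cultured 18 h at 37 C/5% CO2, then loaded with calcium dye for 1 h at 37 C. Compounds in DMSO were pin-transferred in agonist mode, and fluorescence (Ex/Em 480/540) was read kinetically for 3 min at 1 s intervals.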
# [5] = p53 small molecule agonists, cell-based qHTS assay with human liver microsomes (AID 1963577)
# Method in brief: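 Compounds act here after metabolic activation: human liver microsomes and NADPH, both at 0.5 mg/mL final, were co-added to p53RE-bla cells. Incubation ran 16 h at 37 C, followed by LiveBLAzer detection.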
# [6] = p53 small molecule agonists, cell-based qHTS assay with human liver microsomes: qHTS cell viability counter screen (AID 1963579); further: nearly all actives have a fitted effect of over 45% in size
# Method in brief: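 Cells carrying the p53 response-element beta-lactamase reporter are treated for 16 h at 37 C with test compounds in the presence of human liver microsomes and NADPH (both 0.5 mg/mL final); ATP-based CellTiter-Glo luminescence then reports viability.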
# [7] = p53 small molecule agonists, cell-based qHTS assay with rat liver microsomes: qHTS cell viability counter screen (AID 1963580); further: nearly all actives have a fitted effect of over 45% in size
# Method in brief: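 Intracellular ATP, by CellTiter-Glo luminescence, defines viability. HCT-116 p53RE-bla cells, 4,000 per well, were compound-treated in the presence of rat liver microsomes and NADPH for 16 h at 37 C.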
# [8] = p53 small molecule agonists, cell-based qHTS assay: qHTS cell viability counter screen (AID 1963581); further: nearly all actives have a fitted effect of over 45% in size
# Method in brief: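 p53RE-bla HCT-116 cells were exposed to compounds for 16 h at 37 C; after the beta-lactamase FRET read in the same wells, CellTiter-Glo was added and luminescence (intracellular ATP) read after 30 min at room temperature.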
# [9] = target: 5-hydroxytryptamine receptor 2A (Homo sapiens) (UniProt P28223); assay: 5-hydroxytryptamine receptor 2A (HTR2A) small molecule antagonists, cell-based qHTS assay (AID 1963586); further: nearly all actives have a fitted effect of over 45% in size
# 5-hydroxytryptamine receptor 2A (Homo sapiens), sequence (P28223 whole entry, looked up): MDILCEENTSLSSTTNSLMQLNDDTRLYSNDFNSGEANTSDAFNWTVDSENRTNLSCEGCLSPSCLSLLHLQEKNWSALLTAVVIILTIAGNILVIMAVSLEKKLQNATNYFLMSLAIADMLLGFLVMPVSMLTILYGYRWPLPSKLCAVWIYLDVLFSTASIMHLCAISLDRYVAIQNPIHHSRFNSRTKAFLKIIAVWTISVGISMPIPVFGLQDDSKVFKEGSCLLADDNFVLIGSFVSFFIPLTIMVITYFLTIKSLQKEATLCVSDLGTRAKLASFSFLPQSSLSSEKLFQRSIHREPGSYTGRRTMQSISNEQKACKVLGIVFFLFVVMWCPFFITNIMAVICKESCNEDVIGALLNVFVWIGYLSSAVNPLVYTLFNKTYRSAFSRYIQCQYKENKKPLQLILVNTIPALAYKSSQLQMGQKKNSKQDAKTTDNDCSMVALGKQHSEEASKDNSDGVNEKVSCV
# Method in brief: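 Antagonist-mode intracellular calcium assay: DOI (4 nM) added after 5 min compound pre-incubation at room temperature to dye-loaded HTR2A-CHO cells. Fluorescence followed for 3 min, sampled every second.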
# [10] = target: 5-hydroxytryptamine receptor 2A (Homo sapiens) (UniProt P28223); assay: 5-hydroxytryptamine receptor 2A (HTR2A) small molecule agonists, cell-based qHTS assay (AID 1963587); further: nearly all actives have a fitted effect of over 30% in size
# Method in brief: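 Kinetic calcium-flux fluorescence (2 min, 1 sec intervals) after compound addition in agonist mode. HTR2A-CHO cells were cultured 18 h, then dye-loaded 1 h at 37 C.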
# [11] = target: Muscarinic acetylcholine receptor M1 (Homo sapiens) (UniProt P11229); assay: Cholinergic receptor muscarinic 1 (CHRM1) small molecule antagonists, cell-based qHTS assay (AID 1963588); further: nearly all actives have a fitted effect of over 40% in size; further: potency means the concentration at half of the fitted maximal effect
# Muscarinic acetylcholine receptor M1 (Homo sapiens), sequence (P11229 whole entry, looked up): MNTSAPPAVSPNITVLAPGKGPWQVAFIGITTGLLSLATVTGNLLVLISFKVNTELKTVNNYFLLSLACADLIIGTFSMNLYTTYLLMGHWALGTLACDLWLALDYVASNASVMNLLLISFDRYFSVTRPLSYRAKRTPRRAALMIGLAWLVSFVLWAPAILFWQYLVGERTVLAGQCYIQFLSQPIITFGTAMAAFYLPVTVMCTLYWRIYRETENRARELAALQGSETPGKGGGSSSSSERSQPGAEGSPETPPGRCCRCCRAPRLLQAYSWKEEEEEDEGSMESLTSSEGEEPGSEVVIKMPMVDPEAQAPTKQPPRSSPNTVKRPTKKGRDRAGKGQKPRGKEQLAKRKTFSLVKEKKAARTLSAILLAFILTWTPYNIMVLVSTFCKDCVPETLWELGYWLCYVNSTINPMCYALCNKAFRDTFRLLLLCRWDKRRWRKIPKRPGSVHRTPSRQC
# Method in brief: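 CHRM1-CHO calcium-flux assay, antagonist mode. Cells were seeded 18 h, dye-loaded 1 h at 37 C and given compound for 5 min at RT, then acetylcholine was added at 50nM. FDSS fluorescence was read 3 min; 15 concentrations, three runs.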
# [12] = target: Muscarinic acetylcholine receptor M1 (Homo sapiens) (UniProt P11229); assay: Cholinergic receptor muscarinic 1 (CHRM1) small molecule agonists, cell-based qHTS assay (AID 1963589); further: nearly all actives have a fitted effect of over 35% in size; further: potency means the concentration at half of the fitted maximal effect
# Method in brief: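 CHO cells stably expressing human CHRM1, seeded 18 h at 37 C/5% CO2, dye-loaded 1 h at 37 C, then given compound in agonist mode; intracellular calcium fluorescence read kinetically at 1 s intervals. Fifteen concentrations, three independent runs.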
# [13] = cAMP Responsive Elements (CRE) small molecule agonists, cell-based qHTS assay (AID 1963590)
# Method in brief: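 CRE-bla HEK 293T cells in DMEM with 10% dialyzed FBS, NEAA, pyruvate and 25 mM HEPES were plated 18 h at 37 C/5% CO2, then exposed to compounds in DMSO for 3 h before LiveBLAzer B/G FRET substrate addition.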
# [14] = cAMP Responsive Elements (CRE) small molecule antagonists, cell-based qHTS assay (AID 1963591; active means well fitted inhibition curve with a large enough effect in the signal ratio in the repeat runs, not every such curve was filed as active; the % refers to the signal ratio)
# Method in brief: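 CRE-bla HEK293T cells were plated 18 h at 37 °C/5% CO2, pinned with compound in DMSO, then stimulated with NKH477 at 0.25 uM final for 3 h. LiveBLAzer B/G FRET substrate was added and plates incubated 2 h at room temperature.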
# [15] = target: Beta-2 adrenergic receptor (Homo sapiens) (UniProt P07550); assay: Adrenergic beta2 receptor (ADRB2) small molecule agonists, cell-based qHTS assay (AID 1963593);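 further: CHO cells stably overexpressing human ADRB2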
# Beta-2 adrenergic receptor (Homo sapiens), sequence (P07550 whole entry, looked up): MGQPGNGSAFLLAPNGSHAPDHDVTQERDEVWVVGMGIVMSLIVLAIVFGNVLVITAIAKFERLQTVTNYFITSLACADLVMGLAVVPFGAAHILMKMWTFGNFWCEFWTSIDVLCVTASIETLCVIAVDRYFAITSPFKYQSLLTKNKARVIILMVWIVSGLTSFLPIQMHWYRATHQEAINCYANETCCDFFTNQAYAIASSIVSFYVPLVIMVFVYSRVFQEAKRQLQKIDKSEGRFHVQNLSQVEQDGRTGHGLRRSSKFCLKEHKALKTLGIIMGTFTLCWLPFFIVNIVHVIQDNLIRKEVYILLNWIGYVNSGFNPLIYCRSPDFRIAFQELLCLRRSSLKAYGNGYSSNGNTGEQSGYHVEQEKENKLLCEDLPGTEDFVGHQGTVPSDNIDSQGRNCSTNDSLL
# Method in brief: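 CHO cells stably over-expressing ADRB2 were plated overnight at 37C, then dosed with compounds plus a stimulation mix containing 100uM IBMX and 25uM Ro-20-1724 for 0.5hr at room temperature. cAMP was measured by HTRF competition, 1hr.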
# [16] = target: D(2) dopamine receptor (Homo sapiens) (UniProt P14416); assay: Dopamine D2 receptor (DRD2) small molecule agonists, cell-based qHTS assay (AID 1963594); further: nearly all actives have a fitted effect of over 35% in size
# D(2) dopamine receptor (Homo sapiens), sequence (P14416 whole entry, looked up): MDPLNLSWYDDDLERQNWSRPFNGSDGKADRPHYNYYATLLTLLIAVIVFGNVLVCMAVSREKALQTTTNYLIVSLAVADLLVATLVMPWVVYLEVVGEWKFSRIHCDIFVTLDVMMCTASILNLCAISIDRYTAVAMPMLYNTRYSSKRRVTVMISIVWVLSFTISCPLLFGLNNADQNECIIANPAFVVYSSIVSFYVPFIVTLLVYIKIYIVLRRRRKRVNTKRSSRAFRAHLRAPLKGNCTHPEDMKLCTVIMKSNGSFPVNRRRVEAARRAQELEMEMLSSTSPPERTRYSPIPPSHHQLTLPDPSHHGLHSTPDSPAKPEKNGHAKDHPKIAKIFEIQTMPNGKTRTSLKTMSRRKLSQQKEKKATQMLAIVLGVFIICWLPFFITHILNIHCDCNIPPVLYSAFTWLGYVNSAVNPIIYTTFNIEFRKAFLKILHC
# Method in brief: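 cAMP accumulation in DRD2-HEK293 cells measured by HTRF after 1 h detection; compounds added 10 min before NKH477 (200nM […]) forskolin-analogue stimulation, 30 min at room temperature, with Ro20-1724 present at 0.1 mM final.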
# [17] = target: D(2) dopamine receptor (Homo sapiens) (UniProt P14416); assay: Dopamine D2 receptor (DRD2) small molecule antagonists, cell-based qHTS assay (AID 1963595; active means well fitted inhibition curve with a large enough effect in the signal ratio in the repeat runs, with a control signal flat; the % refers to the signal ratio)
# Method in brief: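 Human DRD2 antagonist qHTS measuring cAMP by HTRF. The cells are exposed to compound for 10 min, then to NKH477 (200 nM) and quinpirole (12 nM) for 30 min at RT, with Ro20-1724 (0.1 mM) present throughout.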
# [18] = target: Beta-2 adrenergic receptor (Homo sapiens) (UniProt P07550); assay: Adrenergic beta2 receptor (ADRB2) small molecule antagonists, cell-based qHTS assay (AID 1963592); further: series mostly up to about 92 µM; nearly all actives have a fitted effect of over 50% in size
# Method in brief: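 Cells (CHO, stable ADRB2 overexpression) incubated 18-20hr at 37C; compounds added from DMSO; agonist mix (1nM isoproterenol, 100uM IBMX, 25uM Ro-20-1724) added; 0.5hr RT; d2-cAMP and anti-cAMP-cryptate added; 1hr RT; 665/615 nm read.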
# [19] = p53 small molecule agonists, cell-based qHTS assay with rat liver microsomes (AID 1963578)
# Method in brief: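 Read-out is beta-lactamase reporter fluorescence (LiveBLAzer, 2 h, room temperature, dark) in p53RE-bla cells treated 16 h at 37 C with compound, rat liver microsomes and NADPH, both 0.5 mg/mL final.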
smiles,measurement,setting,value
C=COCCOCCOC=C,Potency,[1],inactive
same,Potency,[2],inactive
same,Potency,[3],inactive
same,Potency,[4],inactive
same,Potency,[5],inactive
same,Potency,[6],inactive
same,Potency,[7],inactive
same,Potency,[8],inactive
same,Potency,[9],inactive
same,Potency,[10],inactive
same,Potency,[11],inactive
same,Potency,[12],inactive
same,Potency,[13],inactive
same,Potency,[14],inactive
same,Potency,[15],inactive
same,Potency,[16],inactive
same,Potency,[17],inactive
Cc1c(F)c(N2CCNC(C)C2)cc2c1c(=O)c(C(=O)O)cn2C1CC1 (stereo unspecified),Potency,[1],inactive
same,Potency,[2],inactive
same,Potency,[3],inactive
same,Potency,[4],inactive
same,Potency,[6],inactive
same,Potency,[7],inactive
same,Potency,[8],inactive
same,Potency,[18],inactive
same,Potency,[15],inactive
same,Potency,[16],inactive
O=S(=O)(O)c1cc(S(=O)(=O)O)c2ccc3c(S(=O)(=O)O)cc(S(=O)(=O)O)c4ccc1c2c43,"activity change, negative = cytotoxicity",[1],0.791% [at 19 µM]
same,"activity, positive = activation",[2],-1.98% [at 19 µM]
same,activity change,[3],"0.0619% [at 11.8 µM, active compounds read high]"
same,activation,[4],0.205% [at 11.8 µM]
same,activation,[5],-0.621% [at 13.5 µM]
same,"activity change, negative = cytotoxicity",[6],-2.1% [at 13.5 µM]
same,"activity change, negative = cytotoxicity",[7],1.49% [at 13.5 µM]
same,"activity change, negative = cytotoxicity",[8],-29.1% [at 13.5 µM]
same,"activity, negative = inhibition",[9],-5.22% [at 12.7 µM]
same,activation,[10],-0.138% [at 15.9 µM]
same,"activity, negative = inhibition",[11],-5.56% [at 12.6 µM]
same,activation,[12],-0.115% [at 15.8 µM]
same,activation,[13],0.24% [at 19 µM]
same,"activity change, negative = inhibition",[14],-8.72% [at 18.9 µM]
same,"activity change, negative = inhibition",[18],1.38% [at 19 µM]
same,activation,[15],-12.6% [at 19 µM]
same,activation,[16],0.241% [at 19 µM]
same,"activity change, negative = inhibition",[17],-2.86% [at 18.9 µM]
CCN(CC)CCNC(C(=O)OCCC(C)C)c1ccccc1 (stereo unspecified),Potency,[1],inactive
same,Potency,[2],inactive
same,Potency,[3],inactive
same,Potency,[4],inactive
same,Potency,[6],inactive
same,Potency,[7],inactive
same,Potency,[8],inactive
same,Potency,[9],inactive
same,Potency,[10],inactive
same,Potency,[11],516 nM (active)
same,Potency,[12],inactive
same,Potency,[13],inactive
same,Potency,[14],inactive
same,Potency,[18],inactive
same,Potency,[16],inactive
same,Potency,[17],inactive
CCCCCC=CCC=CCCCCCCCC(=O)OCC,Potency,[1],inactive
same,Potency,[2],29800 nM (active)
same,Potency,[3],inactive
same,Potency,[4],inactive
same,Potency,[19],inactive
same,Potency,[6],inactive
same,Potency,[8],inactive
same,Potency,[9],inactive
same,Potency,[10],inactive
same,Potency,[11],inactive
same,Potency,[12],inactive
same,Potency,[18],inactive
same,Potency,[17],inactive
Nc1ccc(/C=C/c2ccc(N)cc2S(=O)(=O)O)c(S(=O)(=O)O)c1,"activity change, negative = cytotoxicity",[1],-4.83% [at 0.349 µM]
same,"activity, positive = activation",[2],-0.938% [at 0.349 µM]
same,activity change,[3],"-1.31% [at 0.217 µM, active compounds read high]"
same,activation,[4],-1.11% [at 0.217 µM]
same,"activity change, negative = cytotoxicity",[6],-0.304% [at 0.249 µM]
same,"activity change, negative = cytotoxicity",[7],0.884% [at 0.249 µM]
same,"activity change, negative = cytotoxicity",[8],-1.67% [at 0.249 µM]
same,"activity, negative = inhibition",[9],63.5% [at 0.233 µM]
same,activation,[10],1.96% [at 0.292 µM]
same,"activity, negative = inhibition",[11],18% [at 0.232 µM]
same,activation,[12],0.145% [at 0.29 µM]
same,activation,[13],-0.633% [at 0.349 µM]
same,"activity change, negative = inhibition",[14],-10.6% [at 0.349 µM]
same,"activity change, negative = inhibition",[18],-6.48% [at 0.349 µM]
same,activation,[15],-7.68% [at 0.349 µM]
same,activation,[16],-13.5% [at 0.349 µM]
same,"activity change, negative = inhibition",[17],6.36% [at 0.348 µM]
C[C@@H]1C[C@H]2[C@@H]3CCC4=CC(=O)C=C[C@]4(C)[C@@]3(Cl)[C@@H](O)C[C@]2(C)[C@@]1(OC(=O)c1ccco1)C(=O)CCl,Potency,[1],inactive
same,Potency,[2],inactive
same,Potency,[3],inactive
same,Potency,[4],inactive
same,Potency,[19],inactive
same,Potency,[6],inactive
same,Potency,[7],inactive
same,Potency,[8],inactive
same,Potency,[9],inactive
same,Potency,[10],inactive
same,Potency,[11],inactive
same,Potency,[12],inactive
same,Potency,[14],inactive
same,Potency,[16],inactive
same,Potency,[17],inactive
CC(=O)OC(C)C[N+](C)(C)C (stereo unspecified),Potency,[1],inactive
same,Potency,[2],inactive
same,Potency,[3],1070 nM (active)
same,Potency,[4],inactive
same,Potency,[19],inactive
same,Potency,[6],inactive
same,Potency,[7],inactive
same,Potency,[8],inactive
same,Potency,[10],inactive
same,Potency,[12],151 nM (active)
same,Potency,[13],inactive
same,Potency,[14],inactive
same,Potency,[18],inactive
same,Potency,[16],inactive
same,Potency,[17],inactive
